Giardia FBPA inh: inhibitors of Giardia lamblia fructose-1,6-bisphosphate aldolase. Potency, µM (series often up to 59.6 µM), most hits filed as inhibitors. AID 2451. 0.71% of 290,000 active. A8B2U2. purified Giardia FBPA; further: nearly all actives have a fitted effect of over 55% in size
Target sequence (A8B2U2 whole entry, looked up): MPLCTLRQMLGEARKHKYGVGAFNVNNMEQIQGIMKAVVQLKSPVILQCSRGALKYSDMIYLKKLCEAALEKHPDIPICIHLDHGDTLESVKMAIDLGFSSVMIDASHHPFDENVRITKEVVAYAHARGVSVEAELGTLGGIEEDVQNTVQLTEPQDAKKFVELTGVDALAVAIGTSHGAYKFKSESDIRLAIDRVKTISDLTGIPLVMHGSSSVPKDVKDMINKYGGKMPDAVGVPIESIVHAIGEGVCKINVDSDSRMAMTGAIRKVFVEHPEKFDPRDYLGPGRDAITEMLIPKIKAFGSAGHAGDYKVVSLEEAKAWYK
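Giardia FBPA (40 nM reagent) was preincubated 10 min at RT with compound (up to 57.5 uM final), then substrate plus GAPDH/TPI/NAD/arsenate coupling system with diaphorase/resazurin was added; resorufin fluorescence (525/598 nm) was read after 20 min.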
CHX counter: affects cycloheximide protein synthesis inhibition readout, counter-screen. AID 2314. max response, %. 12% of 300,000 active. cell reporter, cycloheximide protein synthesis inhibition counterscreen; in the data active means max response mostly above about 13%, no sharp cut-off; inactive means mostly below about 14%; further: read at 38.3 µM for the half of the compounds with a filed dose
RE007 growth inh: less growth of the S. pombe RE007 Vpr strain; S. pombe RE007 Vpr strain, BacTiter-Glo ATP luminescence, 24 h; Potency, µM (top dose mostly 92.2 µM), actives largely listed as inhibitors; 0.21% of 360,000 active; AID 651644; active means well fitted falling curve with a large enough effect; inconclusive means small, poorly fitted or top-dose-only effect; inactive means no such curve, though single readings can be large or run the other way; further: nearly all actives have a fitted effect of over 50% in size
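Fission yeast RE007 carrying one integrated HIV-1 vpr copy, seeded at OD 0.01 in PMG+AL medium with 23 nL pinned compound. Grown 24 h at 30 degrees; viability read by BacTiter-Glo luminescence after 5 min.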
TbPYK inhibitor: T. brucei pyruvate kinase inhibition | AID 624173 | Q57TT1 | TbPYK enzyme, Kinase-Glo Plus ATP luminescence, 45 min | Potency, µM (doses to about 76.8 µM), usual class: inhibitors | 0.12% of 410,000 active; further: nearly all actives have a fitted effect of over 50% in size
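Glycolytic pyruvate kinase of T. brucei was incubated with substrate, test compound and 130 uM ADP for 45 minutes at room temperature. Luminescent Kinase-Glo Plus signal was measured after 10 minutes.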
Shiga inhibitor: inhibitors of Shiga toxin in Vero cells. Vero cells, Shiga toxin protein synthesis inhibition reporter. inhibition, % at 38.7 µM. 9.2% of 290,000 active; in the data active means inhibition mostly above about 28%, no sharp cut-off; inactive means mostly below about 43%
LmPK inhibitor: blocks Leishmania mexicana pyruvate kinase activity; 0.37% of 290,000 active; Potency, µM (top dose mostly 57.5 µM), hits mostly inhibitors; AID 1721; purified LmPK, Kinase-Glo ATP luminescence, 1 h; Q27686
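qHTS format; LmPK 0.1 nM; substrates PEP 0.5 mM and ADP 0.1 mM. One-hour room-temperature incubation, then coupled luciferase luminescence; 0.5 nM enzyme wells mark activation.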
Large screens that a line does not name were inactive. This excerpt belongs to a sample that is enriched for hits. Unless noted, the call rests on the fitted dose curve; in most records, active means well fitted curve in the direction sought with a large enough effect; inconclusive means small, poorly fitted or top-dose-only effect, or another doubt; inactive means no such curve, though single readings can be large; an effect the other way counts as inactive or inconclusive.

O=c1c(O)cc(C2Oc3cc(O)cc(O)c3CC2O)cc2c(C3Oc4cc(O)cc(O)c4CC3O)cc(O)c(O)c12 (centres undefined)	Giardia FBPA inh 0.889µM (no result: CHX counter, RE007 growth inh, TbPYK inhibitor, Shiga inhibitor, LmPK inhibitor)
COc1ccc(NC(=O)CSc2nc(C)cc(C)c2C(=O)Nc2cccc(C)c2)cc1	none (no result: Giardia FBPA inh, CHX counter, RE007 growth inh, Shiga inhibitor, LmPK inhibitor)
Cc1ccccc1NC(=O)COC(=O)C1(C)CC1(Cl)Cl (centres undefined)	none
CNCCCOc1ccc(C(C)(C)c2ccccc2)cc1	Giardia FBPA inh inconclusive (no result: RE007 growth inh, TbPYK inhibitor)
CC(C)(C)c1ccc(NC(=O)COC(=O)c2ccc([N+](=O)[O-])s2)cc1	CHX counter 13.7 (no result: RE007 growth inh)
Cc1c(CCNC(=O)C(C)(C)C)sc2nc(-c3ccc(F)cc3)nn12	none (no result: Giardia FBPA inh, CHX counter, RE007 growth inh, Shiga inhibitor, LmPK inhibitor)
Nc1ccc(CSc2ccc(Cl)cc2)cc1	CHX counter 23.8, Shiga inhibitor 58.6
CC(C)c1ccc(NC(=O)COC(=O)C2=COCCO2)cc1	CHX counter 32.7
Cc1sc2nc(-c3ccncc3)[nH]c(=O)c2c1-c1ccccc1	none (no result: RE007 growth inh, TbPYK inhibitor)
Nc1cc(N)nc(SCCOc2ccccc2F)n1	CHX counter 70.5, Shiga inhibitor 121.2
COc1ccc(C2=NN(C(N)=S)C(c3ccco3)C2)cc1 (centres undefined)	CHX counter 19.8
O=C(CSc1nnc(Cc2ccccc2)n1Cc1ccccc1)NCc1ccco1	Shiga inhibitor 23.4
O=C(CSc1nnc(CNc2ccc(Cl)cc2)n1Cc1ccccc1)NCc1ccco1	CHX counter 14.4
O=C(COC(=O)c1ccc([N+](=O)[O-])s1)Nc1ccc(F)cc1	RE007 growth inh inconclusive (no result: Giardia FBPA inh, CHX counter, Shiga inhibitor, LmPK inhibitor)
CCN(c1ccc(NC(=O)COC(=O)c2ccc(C)s2)cc1)C(C)C	CHX counter 19.1
CCCS(=O)(=O)Nc1cc2c(cc1NCc1ccccc1)n(C)c(=O)n2C	none (no result: Giardia FBPA inh, CHX counter, RE007 growth inh, Shiga inhibitor, LmPK inhibitor)
Cc1cccc(NC(=O)C(Cc2ccccc2)c2nn[nH]n2)c1C (centres undefined)	Giardia FBPA inh inconclusive (no result: Shiga inhibitor)
CCc1ccc(C2=NN(C(C)=O)C(c3ccco3)C2)cc1 (centres undefined)	CHX counter 34.2, Shiga inhibitor 78.6, LmPK inhibitor 15.8µM
COc1ccccc1OCC#CCN1CCCC1	Giardia FBPA inh inconclusive
Clc1ccccc1-c1nc(NCc2cccs2)c2ccccc2n1	none (no result: CHX counter, RE007 growth inh, TbPYK inhibitor, Shiga inhibitor, LmPK inhibitor)
Cc1ccc(C(=O)OCC(=O)Nc2ccc(C(N)=O)cc2)s1	none (no result: Giardia FBPA inh, CHX counter, Shiga inhibitor, LmPK inhibitor)
CCN1CCN(c2ccc([N+](=O)[O-])cc2C=C2C(=O)NC(=O)NC2=O)CC1	TbPYK inhibitor 22.4µM
COc1ccc(C2=NN(C(=O)c3ccco3)C(c3ccco3)C2)cc1OC (centres undefined)	CHX counter 13.9, Shiga inhibitor 41.1
O=c1[nH]c(-c2ccccn2)nc(C(F)(F)F)c1Br	Giardia FBPA inh inconclusive, RE007 growth inh inconclusive
c1ccc(-c2nc3ccccc3[nH]2)nc1	CHX counter 72.2, Shiga inhibitor 117.0, LmPK inhibitor inconclusive
COc1ccccc1OCC#CCSc1ncccn1	CHX counter 23.7
Oc1cc(O)c2c(c1)O[C@H](c1ccc(O)c(O)c1)[C@@H](O)C2	none
c1ccc(-c2nc3c(ccc4ccccc43)[nH]2)nc1	CHX counter 42.4, RE007 growth inh inconclusive, Shiga inhibitor 94.2
CN(C)CCCNc1cc(N2CCN(C3CCCCC3)CC2)c2noc3c2c1C(=O)c1ccccc1-3	none (no result: Giardia FBPA inh, CHX counter, RE007 growth inh, Shiga inhibitor, LmPK inhibitor)
Cn1c(=O)c2c(ncn2CC(COCc2ccccc2)OCc2ccccc2)n(C)c1=O (centres undefined)	none
O=C(O)CCSc1nnc(CNc2ccc(Cl)cc2)n1Cc1ccccc1	none
CCOc1ccc(CC(=O)Nc2c(C(=O)c3ccc(F)cc3)oc3ccc(Cl)cc23)cc1OCC	none (no result: Giardia FBPA inh, CHX counter, RE007 growth inh, Shiga inhibitor, LmPK inhibitor)
Cc1ccc2nc(-c3ccccn3)[nH]c2c1	CHX counter 18.3, RE007 growth inh inconclusive, TbPYK inhibitor inconclusive, LmPK inhibitor 22.4µM
Cc1cc(NC(=O)c2ccccc2)n(-c2nc3ccccc3[nH]2)n1	none
Cc1sc2nc(-c3ccccn3)[nH]c(=O)c2c1-c1ccccc1	Giardia FBPA inh inconclusive, CHX counter 70.9, RE007 growth inh inconclusive, Shiga inhibitor 113.8
CC(C)(C)c1ccc(NC(=O)COC(=O)C2(C)CC2(Cl)Cl)cc1 (centres undefined)	CHX counter 49.4, Shiga inhibitor 76.7
COc1ccccc1OCCSc1nc(N)cc(N)n1	Shiga inhibitor active
